Each structure is given as a SMILES string. Values joined by “and” are separate entries in the source; they are usually repeats but may differ in a detail not shown here. Equal entries are not always repeated. Compounds without any hit were thinned out: in the full panel of roughly 83,000, 20% have a hit.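 Percent growth is the endpoint: 0 to 100 indicates growth inhibition (40 means 60% inhibition), 0 means no net growth, and negative values indicate cell death.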 Active and inactive are the calls of the source.

In one assay the test system is MCF7 breast. Put plainly: NCI-60 one-dose screen, 48 h (100 = growth as untreated, 0 = no growth, -100 = all killed). To be noted: 0.25 µM. How it is done: Growth inhibition of the MCF7 human tumor cell line is measured as a screen for anti-cancer activity. Cells are grown in 96 well plates and exposed to the test compound for 48 hours. Compounds are tested at a single concentration, which is 10^-5 M for most compounds. The reported endpoint is percent growth (GI% or GIPRCNT), where numbers from 0 - 100% represent growth inhibition, and numbers from -100% - 0 represent cell death. For example, a value of 40 represents 60% growth inhibition. A value of 0 means no net growth occurred over the course of the experiment. A value of -40 indicates 40% of cells at the beginning of the experiment died by the end of the experiment. A value of -100 means all cells are dead at the end of the experiment.
NCI-60 Human Tumor Cell Lines Screen was performed using the standard one-dose NCI protocol, which is described in more detail at https://dtp.cancer.gov/discovery_development/nci-60/default.htm.
Compounds with GIPRCNT values below 10 were considered active. Activity score was based on GIPRCNT using the following formula: […]
Score is 0 for GIPRCNT values of 100 or above, 50 for GIPRCNT values of 0, and 100 for GIPRCNT values of -100.
For the molecule `CCCCCCCCCCCCCCCc1ccc(Cl)c(O)c1Cl` (tested in a mixture with another compound), the growth is 16.4% (inactive).

The same assay, now with this note: 1 µM.
As to `CNC(=O)c1cc(Oc2ccc(CC(=O)Nc3cc(C(C)(C)C)nn3C)cc2)ccn1`, the growth was 61.4% (inactive).

Still in this assay, the particulars now being: 10 µM.
For `CC(C)(C)c1cc(NC(=O)Cc2ccc(-c3cnc4cc(-c5cnn(CCN6CCOCC6)c5)ccc4n3)cc2)no1`, the growth was 35.4% (inactive).
On the same count and under the same terms, in the case of `CNC(=O)c1cc(Oc2ccc(CC(=O)Nc3cc(C(C)(C)C)nn3C)cc2)ccn1` it was 53.5% (inactive).
Same read-out and setting: as for `CCCCCCCCCCCCCCCc1ccc(Cl)c(O)c1Cl` (tested in a mixture with another compound), the figure is 112% (inactive).

The assay is the same for the next values; noted with them: 10 µM unless noted.
For `CCOC(=O)COc1cc(-c2ccccc2)nc2cc(F)ccc12`, the growth is 49.3% [100 µM] (inactive) and 35.8% [100 µM] (inactive).
Same read-out and setting: as for `CC1CCCC(=O)O1` (stereo not given), the figure is 96.3% (inactive) and 101% (inactive).
The same measure, in the same setting: in the case of `CCOc1ccc2c(S(=O)(=O)O)cccc2c1[N+](=O)[O-]` it was 107% (inactive) and 104% (inactive); in that of `COc1cc(C)c2c(c1C=O)Oc1c(c(C)c(O)c3c1C(O)OC3=O)OC2=O` (stereo not given), 1.49% [100 µM] (active) and 87.3% [100 µM] (inactive); in that of `CC1C2(C)OC(=N)C(C#N)(C(c3cccc([N+](=O)[O-])c3)O2)C1(C#N)C#N` (stereo not given), 98.4% [100 µM] (inactive).
Take `COc1ccc(C)cc1NC(=S)C#N`: the growth is 77.9% [100 µM] (inactive) and 4.98% [100 µM] (active).
Same read-out and setting: as for `C=C1C2CCC3C4(C)CCCC(C)(C(=O)O)C4CCC3(C2)C1OC(=O)/C(C)=C/C` (stereo not given), the figure is 1.75% [100 µM] (active) and 65.7% [100 µM] (inactive).
On the same count and under the same terms, as for `CCCCCCCCCC(=O)CC(=O)c1c(O)cc(O)cc1O`, the figure is -63.3% [75 µM] (active) and -13.9% [75 µM] (active); as for `N#Cc1n[nH]n(-c2ccccc2)c1=O`, 95% [100 µM] (inactive) and 80.4% [100 µM] (inactive); as for `COc1ccccc1NC(=O)OCC#CCOC(=O)Nc1ccccc1OC`, 107% (inactive) and 91.8% (inactive).
`NC(=S)N/N=C(\c1ccc(Br)cc1)C1CC1`: the growth is 24.4% (inactive) and 20.6% (inactive).
Turning to `CC1=C[C@H]2c3c(c(O)c(O)c4oc5cc(O)cc(O)c5c(=O)c34)[C@H](c3cc(O)c(O)c4oc5cc(O)cc(O)c5c(=O)c34)[C@H]2C(C)(C)C1`, the growth was -19.7% (active) and -76.5% (active).
On to `CNC(=S)/C(=N\Nc1nc[nH]c1C(N)=O)C(N)=S`, for which the growth was 10.6% [100 µM] (inactive) and 4.26% [100 µM] (active).
For `O=C(Nc1cccc(-n2ccc3c(NC(=O)c4ccccc4)nccc32)c1)c1ccc(Cl)c(C(F)(F)F)c1`, the growth is -48.5% (active) and 37.4% (inactive).
On to `Cc1ccc(/C=N/Nc2nc3ccccc3s2)s1`, for which the growth is 2.03% [100 µM] (active) and 4.5% [100 µM] (active).
As for `Cc1cc(-c2ccc(NS(=O)(=O)c3ccccc3)c(C)c2)ccc1NS(=O)(=O)c1ccccc1`, the growth is 60.4% (inactive) and 82.9% (inactive).
As for `Cc1cccc(/C=C\C(=O)c2ccc(Cl)cc2)c1`, the growth is 51.5% (inactive) and 73.7% (inactive).
Regarding `Nc1ccc(N=Nc2ccc(S(=O)(=O)O)cc2)cc1S(=O)(=O)O`, the growth is 104% (inactive) and 92.8% (inactive).
For the molecule `C/C(=C\COc1cc(O)c2c(c1)C(=O)c1cc(C)cc(O)c1C2=O)CCC1OC1(C)C` (stereo not given), the growth is 20.6% [100 µM] (inactive) and 2.66% [100 µM] (active).
On the same count and under the same terms, as for `COc1cc([C@H]2OC[C@H]3[C@@H]2CO[C@@H]3c2cc(OC)c3c(c2)OCO3)cc(OC)c1OC`, the figure is 18.5% [100 µM] (inactive) and 2.61% [100 µM] (active).
The same measure, in the same setting: in the case of `Cc1ccc(OCC2OC(n3cnc4nc(N)nc(Cl)c43)CC2Oc2ccc(C)cc2)cc1` (stereo not given) it was 45.4% [100 µM] (inactive) and -87.9% [100 µM] (active); in that of `Cc1ccc(OCC2OC(n3cnc4c(Cl)nc(Cl)nc43)CC2Oc2ccc(C)cc2)cc1` (stereo not given), -91.5% [100 µM] (active) and -93.1% [100 µM] (active).
Regarding `N/C(=N\N=C\c1ccc2c(c1)OCO2)N/N=C\c1ccc2c(c1)OCO2`, the growth is 94% (inactive) and 56% (inactive).
Take `Cn1cnc([N+](=O)[O-])c1Sc1ncnc2nc[nH]c12`: the growth was 36.2% (inactive) and 33.2% (inactive).
For `COc1cc(-c2nccc3cc4c(cc23)OCO4)cc(OC)c1OC`, the growth was 20.9% (inactive) and 16.7% (inactive).
As to `O=C(Nc1ccc([N+](=O)[O-])cc1Cl)c1cc(Cl)ccc1O`, the growth is 3.12% (active).
As to `N#CC1(C#N)C2CCCCC23OC(=N)C1(C#N)C(c1ccccc1)O3` (stereo not given), the growth is -47% [100 µM] (active).
As to `O=C1OC2(c3ccccc31)c1ccc(O)c(O)c1Oc1c2ccc(O)c1O`, the growth was 109% (inactive) and 105% (inactive).
The same measure, in the same setting: in the case of `O=C(O)c1cc(C(=O)O)cc([N+](=O)[O-])c1` it was 104% (inactive).
Consider `Cc1nnc(NC/C=C/c2ccccc2)s1`, for which the growth is 98.8% (inactive) and 96.2% (inactive).
As to `COc1ccc2nc(Cl)cc(C)c2c1`, the growth is 92.1% (inactive) and 111% (inactive).
`CCC(c1ccc(N(C)C)cc1)C1NC(=S)NC1=O` (stereo not given): the growth was 37.9% [100 µM] (inactive) and 10.5% [100 µM] (inactive).
`COc1ccc(NC(=S)Nc2ccccn2)cc1`: the growth is 95.1% (inactive).

The assay is the same for the next values; noted with them: 30 µM.
As to `CC(C)(C)c1cc(NC(=O)Cc2ccc(-c3cnc4cc(-c5cnn(CCN6CCOCC6)c5)ccc4n3)cc2)no1`, the growth was 33.8% (inactive).
On to `CNC(=O)c1cc(Oc2ccc(CC(=O)Nc3cc(C(C)(C)C)nn3C)cc2)ccn1`, for which the growth was 44.4% (inactive).

For the origin of these results see PubChem BioAssay (NCI).
